# The supplement of paper PMC9694430
# Assays:
# Experiment in all cases: thermal shift delta Tm vs DMSO control; higher = stronger stabilization (binding)
# Settings in all cases: 12.5 µM; protein concentration 2 µM
# [1] = system: LOC_OS01G57100-cb003
# Summary of the method: (§1)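 Rice kinase domain constructs, made in E. coli and purified, were placed in 96-well plates at 2 μM in 19.5 μl of 100 mM potassium phosphate pH 7.5, 150 mM NaCl, 10% glycerol and 5 × SYPRO Orange, with compound in DMSO. A temperature ramp from 25°C to 95°C at 0.05°C/s was used for differential scanning fluorimetry. The melting temperature shift is a triplicate mean compared with DMSO-only protein, derived from Boltzmann fits.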
# [2] = system: LOC_OS01G60330-cb001
# Summary of the method: as §1
# [3] = system: LOC_OS01G60700-cb002
# Summary of the method: as §1
# [4] = system: LOC_OS01G63280-cb003
# Summary of the method: as §1
# [5] = system: LOC_OS01G67340-cb003
# Summary of the method: as §1
# [6] = system: LOC_OS01G70970-cb002
# Summary of the method: as §1
# [7] = system: LOC_OS02G07810-cb001
# Summary of the method: as §1
# [8] = system: LOC_OS02G08530-cb003
# Summary of the method: as §1
# [9] = system: LOC_OS02G14120-cb001
# Summary of the method: as §1
# [10] = system: LOC_OS02G17970-cb001
# Summary of the method: as §1
# 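Note: purified Escherichia coli-expressed rice kinase domain construct.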
Structure (SMILES),thermal shift delta Tm [1] [°C],thermal shift delta Tm [2] [°C],thermal shift delta Tm [3] [°C],thermal shift delta Tm [4] [°C],thermal shift delta Tm [5] [°C],thermal shift delta Tm [6] [°C],thermal shift delta Tm [7] [°C],thermal shift delta Tm [8] [°C],thermal shift delta Tm [9] [°C],thermal shift delta Tm [10] [°C]
C=CCc1ccc(O)c(-c2ccc(O)c(CC=C)c2)c1 [Honokiol],2.73,0.73,1.34,1.12,1.09,0.71,1.8,1.59,0.96,1.32
C[C@@H](Oc1cc(-c2cnn(C3CCNCC3)c2)cnc1N)c1c(Cl)ccc(F)c1Cl,2.74,1.69,0.88,0.44,1.69,1.7,0.08,0.54,10.6,0.54
CN(C)S(=O)(=O)c1ccc2c(c1)/C(=C/c1cc3c([nH]1)CCCC3)C(=O)N2,6.51,10.9,1.5,7.86,11.3,5.65,1.5,5.64,13,1.69
O=c1cc(-c2cccc3c2Sc2ccccc2S3)oc(N2CCOCC2)c1,0.21,1.07,0.76,0.32,-0.52,-0.34,0.78,0.47,0.45,0.59
COc1cc2c(Oc3ccc(NC(=O)C4(C(=O)Nc5ccc(F)cc5)CC4)cc3F)ccnc2cc1OCCCN1CCOCC1,0.61,1.45,0.58,0.93,3.45,2.5,1.74,1.31,7.45,0.62
C=CC(=O)Nc1cccc(Oc2nc(Nc3ccc(N4CCN(C)CC4)cc3)nc3ccsc23)c1,2.41,0.93,3.14,0.86,0.85,1.8,1.13,2.66,3.63,2.18
O=C1NC(=O)/C(=C/c2ccc3c(c2)OC(F)(F)O3)S1,2.63,0.63,1.33,0.41,0.47,0.52,1.34,0.96,-0.18,0.93
